The text below walks through data of PubChem BioAssay (NCATS).

Inconclusive results are not listed. Calls of active or inactive are those of the source. The call rests on the fitted dose curve; in most records, active means well fitted inhibition curve with a large enough effect; inconclusive means small, poorly fitted or top-dose-only effect; inactive means flat fitted curve, though single readings scatter.

Common to all, as to assay: qHTS profiling for inhibitors of Plasmodium falciparum proliferation (AID 504749); further: nearly all actives have a fitted effect of over 60% in size
Common to all, as to details: P. falciparum in erythrocytes, SYBR Green DNA, 72 h; series mostly up to 28.7 µM
In general terms: Quantitative high-throughput screening tests each substance at several concentrations.

Assay [1] has as its system CP305. In short, it runs like this: (§1)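 Three-day growth assay of blood-stage parasites in erythrocytes (0.3% parasitemia, 2.5% hematocrit) at 37 C, 5% CO2, quantified by SYBR Green DNA staining after overnight detergent lysis.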
For assay [2], the system named is CP315. In short, it runs like this: as §1
Assay [3] deals with CP325. In short, it runs like this:
as §1

The test system of assay [4] is CP329. The method, boiled down: as §1
For assay [5], the system named is DIV14. In short, it runs like this:
as §1

In assay [6] the test system is DIV30. In short, it runs like this:
as §1

Assay [7] relates to Dd2. The method, boiled down:
as §1

Assay [8] deals with FAB9. In short, it runs like this: as §1
Assay [9] deals with ICS. In short, it runs like this: as §1
The subject of assay [10] is JCK. The method, boiled down: as §1
In assay [11] the test system is DIV17. In short, it runs like this: as §1
Assay [12] has as its system ECU. In short, it runs like this: as §1
Assay [13] relates to GB4. The method, boiled down:
as §1

For assay [14], the system named is HB3. The method, boiled down:
as §1

Assay [15] relates to N140. The method, boiled down:
as §1

Assay [16] concerns P93_24. In short, it runs like this: as §1
Assay [17] concerns P94_40. In short, it runs like this: as §1
The subject of assay [18] is PAD. The method, boiled down:
as §1

In assay [19] the test system is CP335. In short, it runs like this: as §1
Assay [20] has as its system DFO2036. The method, boiled down:
as §1
Potency means the concentration at half of the fitted maximal effect.

For `NC(=O)CC[C@@H]1NC(=O)[C@H](Cc2ccccc2)NC(=O)[C@H](Cc2ccc(O)cc2)NC(=O)[C@@H](N)CSSC[C@@H](C(=O)N2CCC[C@H]2C(=O)N[C@@H](CCCN=C(N)N)C(=O)NCC(N)=O)NC(=O)[C@H](CC(N)=O)NC1=O`, the Potency entry in assay [1], in [2], in assay [3], in assay [4], in assay [5] and in [6] was “inactive” each time. Moreover, the Potency entry in assay [7], in assay [8] and in [10] was “inactive” throughout. In addition, the Potency in assay [9] was 8.91 µM (active).
On to `CCOC(=O)Cc1ccc(-c2ccccc2)cc1`, for which the Potency result in assay [1], in assay [2], in [3], in [4], in [5] and in [11] was “inactive” each time. For the same compound, the Potency result in [7], in assay [12], in [8], in assay [13], in [14] and in assay [9] was “inactive” in each case. Moreover, the Potency entry in [10], in assay [16], in assay [17] and in assay [18] was “inactive” in each case. For the same compound, the Potency in [15] is 0.224 µM (active).
As to `C=CCN1CCCC1CNC(=O)c1cc(S(N)(=O)=O)cc(OC)c1OC` (stereo not drawn), the Potency result in assay [1], in assay [2], in assay [3], in assay [4], in assay [19] and in assay [5] was “inactive” in each case. Further, the Potency result in assay [11], in [6], in assay [7], in assay [12], in assay [8] and in assay [13] was “inactive” throughout. In addition, the Potency entry in assay [14], in assay [9], in assay [10], in assay [15], in assay [16] and in assay [17] was “inactive” each time. For the same compound, the Potency result in assay [18] was “inactive”.
As to `CC1CCC(NC(=O)N(CCCl)N=O)CC1` (stereo not drawn), the Potency entry in [1], in assay [2], in assay [3], in assay [4], in assay [20] and in assay [11] was “inactive” in each case. Further, the Potency result in assay [6], in [12], in assay [8], in [14], in [9] and in assay [10] was “inactive” throughout. Further, the Potency entry in [15], in [16], in assay [17] and in [18] was “inactive” each time.
Consider `Cn1c(=O)c2c(ncn2CCOC(=O)C(C)(C)Oc2ccc(Cl)cc2)n(C)c1=O`, for which the Potency result in assay [1], in assay [2], in [3], in [4], in assay [19] and in assay [5] was “inactive” in each case. The Potency entry in assay [11], in assay [6], in [7], in assay [8], in [13] and in [14] was “inactive” each time. Also, the Potency entry in assay [9] and in assay [10] was “inactive” each time.
Turning to `Nc1ccc(N=Nc2ccccc2)c(N)n1`, the Potency entry in [1], in [2], in assay [3], in [4], in assay [20] and in assay [5] was “inactive” throughout. Further, the Potency entry in assay [11], in [6], in [7], in [14], in assay [9] and in [10] was “inactive” throughout. Also, the Potency result in assay [16], in assay [17] and in [18] was “inactive” each time. In addition, the Potency in assay [13] was 13.5 µM (active).
Turning to `N[C@@H](Cc1cc(I)c(Oc2ccc(O)c(I)c2)c(I)c1)C(=O)O`, the Potency result in assay [1], in assay [2], in assay [3], in assay [4], in assay [8] and in assay [14] was “inactive” in each case. Besides, the Potency entry in assay [10] is “inactive”. For the same compound, the values for the Potency in assay [5] and in [9] were 13.5 µM (active) and 11.2 µM (active), respectively.
`CCOC(=O)[C@@H](N)CS`: the Potency entry in assay [1], in assay [2], in assay [3], in assay [4], in assay [20] and in assay [5] was “inactive” throughout. Further, the Potency entry in assay [11], in [6], in assay [7], in assay [12], in assay [8] and in assay [13] was “inactive” each time. The Potency entry in [14], in [9], in assay [10], in [15], in [16] and in [17] was “inactive” each time. Further, the Potency result in [18] is “inactive”.
Turning to `CC(O)CN(C)C` (stereo not drawn), the Potency entry in [1], in [2], in [3], in [19], in assay [20] and in assay [5] was “inactive” each time. Also, the Potency entry in [11], in [6], in assay [7], in assay [12], in assay [8] and in assay [13] was “inactive” in each case. For the same compound, the Potency entry in assay [14], in assay [9], in [10], in [15], in assay [16] and in assay [17] was “inactive” throughout. For the same compound, the Potency result in assay [18] was “inactive”.
Consider `OC1OC[C@@H](O)[C@H](O)[C@@H]1O` (stereo partly drawn), for which the Potency entry in assay [1], in assay [2], in assay [3], in [4], in assay [20] and in [5] was “inactive” each time. Moreover, the Potency result in [11], in assay [6], in assay [7], in assay [12], in assay [8] and in assay [13] was “inactive” each time. Moreover, the Potency result in assay [14], in assay [9], in assay [10], in assay [15], in assay [16] and in assay [17] was “inactive” throughout. Besides, the Potency result in [18] is “inactive”.
For `O=C(Nc1ccc(O)cc1)c1ccccc1O`, the Potency entry in assay [1], in [2], in [3], in [4], in assay [20] and in [5] was “inactive” each time. In addition, the Potency result in [11], in assay [7], in assay [8], in [13], in assay [14] and in assay [9] was “inactive” in each case. In addition, the Potency result in [10], in assay [15], in assay [16], in assay [17] and in assay [18] was “inactive” in each case.
Take `NCCO/C=C/[C@H](N)C(=O)O`: the Potency entry in assay [1], in assay [2], in [4], in assay [19], in assay [20] and in [5] was “inactive” in each case. Moreover, the Potency entry in assay [11], in assay [6], in assay [7], in assay [12], in assay [8] and in [13] was “inactive” in each case. Also, the Potency result in assay [14], in [9], in assay [10], in assay [15], in assay [16] and in assay [17] was “inactive” throughout. Further, in [18], the Potency result is “inactive”.
For the compound `C=CCOc1ccc(CC(=O)O)cc1Cl`, the Potency result in [1], in assay [2], in assay [3], in [4], in assay [20] and in [5] was “inactive” throughout. Also, the Potency entry in assay [11], in [6], in [7], in assay [12], in [8] and in assay [13] was “inactive” throughout. Also, the Potency result in [14], in [9], in [10], in assay [15], in [16] and in assay [17] was “inactive” each time. The Potency entry in assay [18] was “inactive”.
